Among all 31,000 sequences or so, about 1,400 (4.5%) were called active. This is one part of a sample in which actives are shown more often than they occur. Unmarked numbers belong to inactive results.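 Rule for the calls: active = median seed-adjusted z-score above 1 or below -1; inactive = the rest.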

This experiment in a line: Novel Modifiers of Survival Motor Neuron (SMN) Protein: Gene Identification via Genome-wide siRNA Screen.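 Note: luminescence tracks full-length SMN protein made from the SMN2 reporter.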 As to conditions: HEK293T SMN2-luciferase reporter, siRNA knockdown, 72 h; actives lie on both sides. In a few lines: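 Steps: spot 1 pmol siRNA, add Lipofectamine RNAiMax in serum-free DMEM, seed HEK293T SMN2–luciferase reporter cells; incubate 72 h at 37 °C; add ONE-Glo; normalize luminescence to control siRNA, log10, MAD. Candidates: |MAD| > 1.0.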
(In a reporter assay the amount or activity of a reporter protein is the signal.)
As to GCGAUGAGGUGGACUUGUATT against ST3GAL1, the median seed-adjusted z-score is 0.255.

For CCCUUACUACAACUACAAATT against ZBTB38, the median seed-adjusted z-score was 0.448.

Turning to CAGUCGGAUCCAGAGCUGATT against GCHFR, the median seed-adjusted z-score is -0.559.

Consider CAAGGUCUGUAGUCAAAAUTT against ZNF677, for which the median seed-adjusted z-score was -0.441.

On to GGAUCAUUCUCAACGGGAUTT against KCNV2, for which the median seed-adjusted z-score was -1.13 (active).

As to GCUCAACACUCAUCAAACATT against ZNF774, the median seed-adjusted z-score was -0.0834.

For the sequence UCUGGCUUAUUAUAACUAUTT against ACOT2, the median seed-adjusted z-score was 0.578.

On to CUCUGGGAGUCACGACUUUTT against GPR37L1, for which the median seed-adjusted z-score was -0.0348.

On to CCUCGACUAUUUUAAGACATT against UBA1, for which the median seed-adjusted z-score was 1.34 (active).

As for GGGAGAGUGUGCUACGAAATT against NEIL1, the median seed-adjusted z-score was -0.168.

In the case of ACAAAGCUGCUGUGCUAUATT against BET1, the median seed-adjusted z-score was 0.394.

With GAGGAAUUGUUGAUAAAGATT against MAGI2, the median seed-adjusted z-score is -0.23.

Consider CAGACAUGAAGUAUAAGAATT against TCEA2, for which the median seed-adjusted z-score was 0.552.

Regarding CCACAGAGGCUAUGCUAAATT against ACE, the median seed-adjusted z-score is 0.0874.

In the case of CCACUGGAAUGGUACUUAUTT against UBR1, the median seed-adjusted z-score is -0.775.

Turning to GCUUGCAGUUAAUAUCAUUTT against ODC1, the median seed-adjusted z-score was -1.64 (active).

In the case of GUUCCUACGUGUACAACGATT against DNASE1L1, the median seed-adjusted z-score is 0.542.

As for GGACAAGAUUGGUGGGUUATT against PEX1, the median seed-adjusted z-score is 0.227.

For GAACUCAUCAAAAUGCACATT against KLF15, the median seed-adjusted z-score was -0.45.

Take CCAAUAUUCGACUUGCGUATT against XPO1: the median seed-adjusted z-score was 1.12 (active).

As to CUACCAGCAUGUGAUGUUUTT against CH25H, the median seed-adjusted z-score is -0.264.

For the sequence CACUCGAAAUUUUGAAGCATT against CHD4, the median seed-adjusted z-score is 0.625.

On to GCACAUCAAGUUCUAUACATT against SLCO2A1, for which the median seed-adjusted z-score was -0.0778.

GAGAUGCUGUGAGUAGGUATT against TTC9C: the median seed-adjusted z-score was -0.571.

Regarding GCCUGACUUCGACUGCUCATT against GFER, the median seed-adjusted z-score is 0.402.

On to GGAUCGGUAUGUAGCAAUATT against HTR2C, for which the median seed-adjusted z-score was -0.115.

In the case of ACAUGAAGGUGAAUCCUGUTT against COX4I2, the median seed-adjusted z-score is -0.0202.

Consider GGCCGUUACUUACCAGAGUTT against UROD, for which the median seed-adjusted z-score is 1.11 (active).

GCUUAUUAGCCUCCAAUUUTT against ZSCAN5A: the median seed-adjusted z-score was 0.31.

For the sequence GGUCCUAAGUUUGAAGUCATT against FRMPD2, the median seed-adjusted z-score was -0.329.

Take CAGCAAUUCGUGGAGCUCATT against STX4: the median seed-adjusted z-score is 0.759.

In the case of GGUCAUACACGGGAUCUCUTT against SLC30A2, the median seed-adjusted z-score is -0.402.

Take GGAAGACCUUACACGGUUATT against EIF3E: the median seed-adjusted z-score was 0.549.

As to GCAGAGUUUCGUACAAGGATT against KPNA6, the median seed-adjusted z-score is -1.54 (active).

CAACGACUACAGGUCUGUATT against ITGA11: the median seed-adjusted z-score was 0.496.

Turning to GAAAUCAGCCUAUGGUUUATT against NME2, the median seed-adjusted z-score was -0.0728.

Turning to UGGAGUAAAUAGUUCUAAUTT against UBE2V1, the median seed-adjusted z-score was 0.745.

As for GCAUCAUCGGUACCCAGUUTT against MPO, the median seed-adjusted z-score is -0.223.

Consider GGUGUAAUAAUGUCCUUUATT against SNRPF, for which the median seed-adjusted z-score was -2.66 (active).

Regarding CAUGAGAUACGAUACACUATT against TRMT6, the median seed-adjusted z-score was 0.069.

Turning to CUAUAUGAAUCACUAUACATT against ZNF181, the median seed-adjusted z-score is -0.154.

Consider CAGACAGUAUGUUCGAAGATT against PPAT, for which the median seed-adjusted z-score is -1.51 (active).

Regarding CCUUUUUGCUGGACACUGUTT against PLEKHF1, the median seed-adjusted z-score is 0.055.

As for CCUAUGACAUGUUUCCAGATT against MAP4K2, the median seed-adjusted z-score was -0.439.

CAUUCAAAUUUACCCUGUATT against POLR2H: the median seed-adjusted z-score is -2.74 (active).

In the case of AGGUGAAUAUUGACCACUUTT against RGS5, the median seed-adjusted z-score is 0.

With GGACCCAAAUUCAGAAGAATT against ANKRA2, the median seed-adjusted z-score is 1.26 (active).

Regarding GGCUGUAACGUGAACAUCATT against DAPK1, the median seed-adjusted z-score was 0.27.

Take CAUUUGCGGUUCGGACAAATT against CACNB2: the median seed-adjusted z-score is 0.

As to GCCUUUUGCUCAUCUCACUTT against TNFSF11, the median seed-adjusted z-score is 0.0212.

On to AGCGCGUCAUGAUGACCUATT against PER1, for which the median seed-adjusted z-score is 0.176.

Consider AGAGCACAUCAAAUCAGAATT against PAX2, for which the median seed-adjusted z-score was 0.341.

As for CUACGAGAAUAAUUCGGAATT against THOC1, the median seed-adjusted z-score was -3.04 (active).

Consider CUCUUAUAGUUGAUCGUGATT against ATAD2B, for which the median seed-adjusted z-score was 0.0192.

On to CAGCAGUUAUGGACCAGUUTT against AMD1, for which the median seed-adjusted z-score is -0.211.

As to CAUGUCACCUGCAAAAUUATT against THEM2, the median seed-adjusted z-score was 0.449.

ACUCAGUGGAGGUCACCAATT against EIF3F: the median seed-adjusted z-score was -0.0214.

In the case of GAACAAAUCUGCGAGAUCATT against DIRAS2, the median seed-adjusted z-score was -1.25 (active).

CAGUGUAAUUAGGCAACUATT against MYO3A: the median seed-adjusted z-score was 0.0776.

On to GCCUCAUGUAAAACCCUAUTT against MYLK, for which the median seed-adjusted z-score is 0.0226.

On to CGGCAAGAGUGUCCAGUAUTT against RNF5, for which the median seed-adjusted z-score was -0.0342.

As for GCACUUUACCAUUAGACAATT against LDB2, the median seed-adjusted z-score was -0.0847.

Consider ACAACGUGGUGAGAUGCAATT against LOXL1, for which the median seed-adjusted z-score is 0.0435.

Turning to CCACAUCUCUACUCGUGAATT against ULK4, the median seed-adjusted z-score is 0.0834.

For the sequence GGCCGAAUUUAUAAAGGAATT against CHI3L1, the median seed-adjusted z-score was 0.145.

GUAAUACGAGGAAAUAGUATT against SNRPG: the median seed-adjusted z-score is -3.09 (active).

With GGUGAUGAGAGAUCCCAAUTT against PABPC4, the median seed-adjusted z-score is -0.42.

Regarding GGAAAACUCGUGUCCAUCATT against FARP1, the median seed-adjusted z-score was -0.487.

For the sequence GAGUGACUGUAGAGCCUCATT against GCS1, the median seed-adjusted z-score was 0.819.

The values are drawn from PubChem BioAssay AID1347426 (Functional Genomics Laboratory (NCATS/FGL), 2020).
